In PubChem BioAssay AID602141 (Sanford-Burnham Center for Chemical Genomics, 2011):
Among all 360,000 compounds or so, about 1,300 (0.36%) were called active.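 Rule for the calls: active = corrected activity change at or below -50% at 5 µM; inactive = the rest.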 For the sample, actives were picked, then their nearest neighbours and some compounds at random.

Assay: KKLEB cell viability reduction – uHTS, fluorescence assay plates, cytotoxicity control for CF NF-kB inhibitor project, primary screen (AID 602141)
Conditions: KKLEB CF airway cells viability, ATPlite luminescence, overnight; at 5 µM; active compounds read low; cells stimulated with P. aeruginosa culture filtrate
With `CC1(C(=O)O)CCC(C(=O)Nc2ccc(Cl)c(Cl)c2)C1(C)C` (stereo not given) the activity change (cytotoxicity) was 3.1% (inactive). For `Nc1ncnc2c1ncn2[C@@H]1O[C@H](C(=O)NS(=O)(=O)c2c(Cl)nc3sccn23)[C@@H](O)[C@H]1O`, the activity change (cytotoxicity) was -8.7% (inactive). For `CCC/C(O)=C1\C(=O)CC(C)(C)CC1=Nc1ccccc1OC`, the activity change (cytotoxicity) was 21.9% (inactive). For `O=C(CCl)N(Cc1cccc([N+](=O)[O-])c1)c1cccc(Cl)c1`, the activity change (cytotoxicity) was -96.2% (active). For `CC1=CCC2C(=O)N(c3cccc(C(=O)NC(C)c4ccccc4)c3)C(=O)C2C1` (stereo not given), the activity change (cytotoxicity) was -1.1% (inactive). For `O=C(CC(O)(C(F)(F)F)C(F)(F)F)Nc1ccc(Cl)c(Cl)c1`, the activity change (cytotoxicity) was -59% (active). With `Cc1csc(NC(=O)CSc2ccc(-c3ccc(F)cc3)nn2)n1` the activity change (cytotoxicity) was 8.5% (inactive). In the case of `Cc1ccc2c(c1)N(C(=O)CCC(=O)N1CCc3ccccc3C1)CCO2`, the activity change (cytotoxicity) is reported as -2.8% (inactive). For `CCCCC(=O)Nc1c2c(nn1-c1ccc([N+](=O)[O-])cc1)CS(=O)(=O)C2`, the activity change (cytotoxicity) was -15.2% (inactive). In the case of `O=C(c1ccc2c(c1)OCO2)N1CCNc2ccccc2C1`, the activity change (cytotoxicity) is reported as 4.7% (inactive). In the case of `CCOc1ccc(NC(=O)CSc2nc3ccccc3c(=O)n2Cc2cccs2)cc1`, the activity change (cytotoxicity) is reported as -54.6% (active). For `COc1cccc(NCCC(=O)c2cccc([N+](=O)[O-])c2)c1`, the activity change (cytotoxicity) was 1.2% (inactive). For `COc1ccc(CNc2c(CO)cnc3c2cnn3C)cc1`, the activity change (cytotoxicity) was -62.1% (active). In the case of `CSc1ccc(CNC(=O)c2ccc(NC(=O)C3=CSCCO3)cc2)cc1`, the activity change (cytotoxicity) is reported as -31.3% (inactive). For `Cc1csc(NC(=O)CSc2nc(=O)cc(N)n2-c2ccc(F)cc2)n1`, the activity change (cytotoxicity) was -0.9% (inactive). In the case of `COCCCNC(=O)C1CC(=O)N(CCc2ccc(F)cc2)C1` (stereo not given), the activity change (cytotoxicity) is reported as 1.6% (inactive). For `CCN1CCC(O)(/C=C/c2ccc(C)cc2)C(C(=O)/C=C/c2ccc(C)cc2)C1` (stereo not given), the activity change (cytotoxicity) was -73.7% (active). In the case of `COc1cc(NC(=O)c2ccccc2NS(=O)(=O)c2ccc(Cl)s2)cc(OC)c1`, the activity change (cytotoxicity) is reported as -57.2% (active). For `Cc1ccccc1C(CC(=O)c1cccs1)C(C#N)C#N` (stereo not given), the activity change (cytotoxicity) was -51.2% (active). In the case of `CCN1CCC2(CC1)N=C(c1ccc(F)cc1)C(=S)N2C(=O)c1ccc(C)cc1`, the activity change (cytotoxicity) is reported as 2.3% (inactive). In the case of `O=C(NC(Nc1nc2ccc([N+](=O)[O-])cc2s1)(C(F)(F)F)C(F)(F)F)c1ccccc1`, the activity change (cytotoxicity) is reported as -70.6% (active). In the case of `COCCNC(=O)C1(C)CCCN(Cc2cccc(F)c2)C1` (stereo not given), the activity change (cytotoxicity) is reported as 6.2% (inactive). For `COC(=O)c1sc(-c2ccc(C(C)(C)C)cc2)cc1NC(=O)/C=C/C(=O)O`, the activity change (cytotoxicity) was -51.8% (active). For `O=C(N/N=C/c1ccccn1)c1cccc(NC(=O)c2ccc(Cl)cc2)c1`, the activity change (cytotoxicity) was -1.1% (inactive). For `Cc1cc(NC(=O)CSc2nc(C(C)C)nc3sc4c(c23)CCC(C)C4)no1` (stereo not given), the activity change (cytotoxicity) was -1.3% (inactive). With `Cc1noc(C)c1C(=O)OC(C)C(=O)Nc1ccc2c(c1)OCO2` (stereo not given) the activity change (cytotoxicity) was 1.3% (inactive). With `CS(=O)(=O)N(CC(=O)N/N=C/c1ccccn1)c1ccc(Oc2ccccc2)cc1` the activity change (cytotoxicity) was 1.8% (inactive). With `O=C(CSc1nnc(N2CCOCC2)n1-c1cccc(F)c1)N1CCN(c2ccccn2)CC1` the activity change (cytotoxicity) was -2.4% (inactive). With `CCNC(=O)C1(C)CCCN(C(=O)c2ccc3ccccc3n2)C1` (stereo not given) the activity change (cytotoxicity) was -5.1% (inactive). In the case of `Cc1ccc(-c2cc(N)on2)cc1`, the activity change (cytotoxicity) is reported as -5.6% (inactive). With `CC(=O)Nc1ccc(NC(=O)CC2CCCC2)cc1` the activity change (cytotoxicity) was 6.6% (inactive). For `Cc1ccc(C(NC(=O)C2CCN(CCOc3ccc(Cl)cc3Cl)CC2)c2ccccn2)cc1` (stereo not given), the activity change (cytotoxicity) was -0.6% (inactive). In the case of `COc1cccc(OCc2cc(/C=N/NC(=O)c3nc(Cl)c(Cl)c(N)c3Cl)ccc2OC)c1`, the activity change (cytotoxicity) is reported as -5.4% (inactive). For `Cc1c(NC(=O)CN(C)CC(=O)Nc2ccc(F)c(F)c2F)c(=O)n(-c2ccccc2)n1C`, the activity change (cytotoxicity) was 5.4% (inactive). With `CC(=O)OC(C)C[N+](C)(C)C` (stereo not given) the activity change (cytotoxicity) was 3.7% (inactive). For `COc1ccc(C(N)c2csc(NC(=O)Nc3cccc(C(F)(F)F)c3)n2)cc1` (stereo not given), the activity change (cytotoxicity) was -18.3% (inactive). With `CC(=O)Nc1cccc(-c2cc(NC=O)c3ncc(-c4ccc(F)c(Cl)c4)n3c2)c1` the activity change (cytotoxicity) was 0.8% (inactive). With `O=C(/C(=C/c1cccc(Cl)c1)c1nc2ccccc2[nH]1)c1ccccc1` the activity change (cytotoxicity) was -62.2% (active). In the case of `COc1ccc(C)cc1NC(=O)CCCN1C(=O)NC(C)(C)C1=O`, the activity change (cytotoxicity) is reported as 9.3% (inactive). In the case of `CC(=O)Nc1ccc(SCC(=O)NC(=O)c2ccc(Cl)cc2)cc1`, the activity change (cytotoxicity) is reported as 8% (inactive). In the case of `COc1ccc(NS(=O)(=O)c2ccc(N3CCOCC3)c(NC(=O)/C=C/C(=O)O)c2)cc1`, the activity change (cytotoxicity) is reported as 17.8% (inactive). With `O=C(Nc1ccccc1Cl)c1ccccc1S(=O)(=O)c1ccccc1[N+](=O)[O-]` the activity change (cytotoxicity) was 4.2% (inactive). For `Cc1ccc2nc(-c3ccc(Br)cc3)cn2c1`, the activity change (cytotoxicity) was -30% (inactive). In the case of `COC(=O)c1cc(NC(=O)c2nn(C)c(=O)c3ccccc23)cc(C(=O)OC)c1`, the activity change (cytotoxicity) is reported as -11.1% (inactive). With `O=C1/C(=C\c2ccc([N+](=O)[O-])cc2)CS(=O)(=O)C/C1=C/c1ccc([N+](=O)[O-])cc1` the activity change (cytotoxicity) was -101% (active). For `Cc1ccc(S(=O)(=O)N2CCCCC2)cc1NC(=O)CCNC(=O)c1ccccc1Cl`, the activity change (cytotoxicity) was 1.6% (inactive). For `CCN(CC)c1nc(-c2ccccc2)cc(C(F)(F)F)c1C#N`, the activity change (cytotoxicity) was 9.1% (inactive). With `CCCOc1ccc(C(=O)C(CCC(CNCC)C(=O)c2ccc(OCCC)cc2)CNCC)cc1` (stereo not given) the activity change (cytotoxicity) was -58.6% (active). With `COc1ccccc1CNC(=O)COC(=O)c1sc(C)nc1C` the activity change (cytotoxicity) was 5.6% (inactive). With `Cc1cccc(CS(=O)(=O)c2ncc(Cl)c(C(=O)Nc3ccc(F)cc3)n2)c1` the activity change (cytotoxicity) was -15.9% (inactive). In the case of `CCCn1nnc2sc3c(c2c1=O)CCC(C)C3` (stereo not given), the activity change (cytotoxicity) is reported as -55.8% (active). In the case of `S=C(NN=Cc1ccccn1)Nc1ccccn1`, the activity change (cytotoxicity) is reported as -63.5% (active). For `O=C(O)CC12CC3CC(C1)CC(n1ncc(NCc4ccc(F)cc4)c(Cl)c1=O)(C3)C2`, the activity change (cytotoxicity) was -4.6% (inactive). For `Cc1cccc(C(=O)O)c1[N+](=O)[O-]`, the activity change (cytotoxicity) was 14% (inactive). With `CSc1nnc(NC(=O)c2nc(S(=O)(=O)Cc3ccc(C)cc3)ncc2Cl)s1` the activity change (cytotoxicity) was -74.7% (active). With `Cc1ccccc1OCC(=O)Nc1nc(C)c(C(=O)N(C)C)s1` the activity change (cytotoxicity) was 2.2% (inactive). In the case of `CC(C)(C)c1nc2ccccc2c(=O)n1N1C(=O)c2ccccc2C1=O`, the activity change (cytotoxicity) is reported as -12.6% (inactive). With `Cc1cc(C)cc(-c2nnc(SCC(=O)NC3CC3)o2)c1` the activity change (cytotoxicity) was 8.4% (inactive). In the case of `Cc1ccc(C)c(NC(CC(=O)c2ccccc2)C(=O)OCC(=O)c2cccs2)c1` (stereo not given), the activity change (cytotoxicity) is reported as 5.7% (inactive). With `CCOC(=O)NC(=O)C(=CNc1cccc(OC)c1)C(=O)NC(=O)OCC` the activity change (cytotoxicity) was 17.8% (inactive). For `O=C(Nc1cccc(Cl)c1)Nc1ccccc1NS(=O)(=O)c1cccs1`, the activity change (cytotoxicity) was 13.5% (inactive). With `COc1ccc(CCNC(=O)CN(c2ccccc2)S(C)(=O)=O)cc1OC` the activity change (cytotoxicity) was 8.4% (inactive). With `COc1cccc(OC)c1C(=O)Nc1ccc(Cc2ccncc2)cc1` the activity change (cytotoxicity) was -3.9% (inactive). With `O=C(C1CCN(S(=O)(=O)c2ccc(Br)s2)CC1)N1CCN(C2CCCCC2)CC1` the activity change (cytotoxicity) was 13.7% (inactive). For `Cn1ccnc1-c1nnn(-c2ccc(F)cc2)n1`, the activity change (cytotoxicity) was -12.5% (inactive). With `CCCCC(c1nnnn1CS(=O)(=O)c1ccc(C)cc1)N1CCC(C(N)=O)CC1` (stereo not given) the activity change (cytotoxicity) was -15% (inactive). In the case of `NC(c1ccccc1)c1csc(NC(=O)Nc2cccc(C(F)(F)F)c2)n1` (stereo not given), the activity change (cytotoxicity) is reported as -17.2% (inactive). With `CN(CC(=O)Nc1ccc(S(=O)(=O)N2CCCC2)cc1)Cc1ccc(Cl)c(Cl)c1` the activity change (cytotoxicity) was -2.3% (inactive). With `Cc1ccc2nc(-c3ccco3)c(Cc3cccc(Cl)c3)n2c1` the activity change (cytotoxicity) was 6.4% (inactive). For `Cc1c(NC(=O)Nc2cccc([N+](=O)[O-])c2)c(=O)n(-c2ccccc2)n1C`, the activity change (cytotoxicity) was 0% (inactive). In the case of `O=[N+]([O-])/C=C1\CCCCCN1`, the activity change (cytotoxicity) is reported as -1.7% (inactive). For `CN(Cc1ccccc1)S(=O)(=O)c1nnc(NC(=O)c2ccccc2F)s1`, the activity change (cytotoxicity) was -8.6% (inactive). In the case of `O=C1CN(C(=O)c2ccccc2F)C(c2ccc(F)cc2)c2cc(F)ccc2N1` (stereo not given), the activity change (cytotoxicity) is reported as 11.6% (inactive). With `O=C(NNC(=O)c1ccc(-n2cncn2)c([N+](=O)[O-])c1)c1ccccc1` the activity change (cytotoxicity) was 9.1% (inactive). In the case of `CCc1nc2ccc(C(=O)N3CCC(O)(Cc4ccccc4)CC3)cn2c1N(C)C(=O)Cc1ccccc1`, the activity change (cytotoxicity) is reported as -15.5% (inactive). In the case of `C=C(C)C(=O)O[C@H]1C/C(C)=C\C(=O)/C=C(\C)[C@H](O)[C@@H]2OC(=O)C(=C)[C@@H]21`, the activity change (cytotoxicity) is reported as -78.6% (active). With `O=C(NCCSc1ncc(-c2ccccc2)[nH]1)c1ccco1` the activity change (cytotoxicity) was 0.1% (inactive). In the case of `c1ccc2c(c1)OCC(c1nn3cnnc3s1)O2` (stereo not given), the activity change (cytotoxicity) is reported as 0.1% (inactive). For `Cc1ccc2c(c1)N(CC(=O)N1CCC(O)CC1)C(=O)CO2`, the activity change (cytotoxicity) was 7.7% (inactive). With `CCN1CCN(C(=O)CN(C)S(=O)(=O)c2ccc(OC)cc2)CC1` the activity change (cytotoxicity) was 3.4% (inactive). For `COc1ccc(CC(=O)Nc2ccc(-c3nnc(-c4ccc(C)cc4)o3)cc2)cc1`, the activity change (cytotoxicity) was -56.3% (active). With `Cc1ccc(/C=N/NC(=O)Cn2ccc(C(F)(F)F)n2)o1` the activity change (cytotoxicity) was 10.5% (inactive). For `O=C(Nc1cccc(C(=O)NC2CC2)c1)c1ccc(F)c(S(=O)(=O)N2CCOCC2)c1`, the activity change (cytotoxicity) was -2.3% (inactive). With `CN(c1ccc2nc3ccccc3c(=O)n2n1)C1CCCCC1` the activity change (cytotoxicity) was -54.1% (active). In the case of `O=C(O)CSCC(=O)Nc1ccc(C(F)(F)F)cc1`, the activity change (cytotoxicity) is reported as -4% (inactive). In the case of `CCn1c(SCC(=O)Nc2ccc(Br)cc2)nc2sc3c(c2c1=O)CCN(C)C3`, the activity change (cytotoxicity) is reported as 9.6% (inactive). In the case of `Cc1cc2c(C)nc(N/N=C/c3ccccc3)nc2o1`, the activity change (cytotoxicity) is reported as 16.3% (inactive). For `Cc1c2cn[nH]c(=O)c2c(C)n1Cc1ccc(F)cc1`, the activity change (cytotoxicity) was -2.2% (inactive). With `CCCSc1nsc(N)n1` the activity change (cytotoxicity) was -4.9% (inactive). With `Fc1ccc(-c2ccc(CNCc3ccccn3)o2)cc1Cl` the activity change (cytotoxicity) was 5.4% (inactive).
